Bioassay records as filed in PubChem.
Rows were chosen to be rich in hits. Some 0.75% of all compounds tested hit in one or more screens of this group.
TCR act – Activators of T cell receptors: qHTS campaign; 330,000 tested, under 10 active; primary human leukocytes, anti-CD3, IL-2 HTRF, 48 h; Potency, µM (doses to about 9.22 µM), inactives show at the highest dose activation of IL-2 secretion, actives largely listed as activators; note: % of control where 0% means no effect
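Primary human leukocytes incubated 48 hr with anti-CD3 beads plus compound, without co-stimulation. Secreted IL-2 measured by HTRF (europium cryptate/d2 anti-IL-2 pair, 320 nm excitation, 665 nm emission).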
PKM2 act – qHTS Assay for Activators of Human Muscle isoform 2 Pyruvate Kinase | purified PKM2, Kinase-Glo ATP luminescence, activation; response scale: 0% is enzyme alone, no compound | Potency, µM (top dose mostly 57.5 µM), for inactives: at the top dose activation, most hits filed as activators | actives 0.34% (n = 260,000); note: potency is the fitted concentration of half-maximal effect; % is set by controls: 0 for no effect and ±100 for the full control effect; nearly all actives have a fitted effect of over 55% in size
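Purified hPK-M2 (>95% pure) converted ADP (0.1 mM final) to ATP with 0.5 mM PEP in 50 mM imidazole pH7.2, KCl, MgCl2, Tween 20, BSA; 1 h at room temperature. ATP detected by Kinase-Glo luminescence.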
uPA surface inh – qHTS for Inhibitors of Cell Surface uPA Generation; cell surface uPA generation assay, qHTS; Potency, µM (series often up to 38.3 µM), without a hit: at the highest dose activity change, negative = inhibition, usual class: inhibitors; actives 0.31% (n = 330,000); active = well fitted inhibition curve with a large enough effect; inconclusive = small, poorly fitted or top-dose-only effect; inactive = no such curve, though single readings can be large or run the other way; tested in mouse RAW 264.7 cells; note: potency is the fitted concentration of half-maximal effect; % is set by controls: 0 for no effect and ±100 for the full control effect; nearly all actives have a fitted effect of over 55% in size
TSHR antag – Antagonists of the Thyroid Stimulating Hormone Receptor: HTS campaign; actives 0.2% (n = 330,000); activity change, negative = inhibition, % at 11.5 µM; TSHR-expressing cells, TSH-stimulated cAMP HTRF, 2 h; stronger effect = lower value; Thyrotropin receptor (Homo sapiens), P16473;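 active = activity change below a set negative limit, meaning inhibition stronger than a set level, cut at about -70% in these data; inconclusive = activity change between two set negative limits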; note: % is set by controls: 0 for no effect and ±100 for the full control effect
Target sequence (P16473 whole entry, looked up): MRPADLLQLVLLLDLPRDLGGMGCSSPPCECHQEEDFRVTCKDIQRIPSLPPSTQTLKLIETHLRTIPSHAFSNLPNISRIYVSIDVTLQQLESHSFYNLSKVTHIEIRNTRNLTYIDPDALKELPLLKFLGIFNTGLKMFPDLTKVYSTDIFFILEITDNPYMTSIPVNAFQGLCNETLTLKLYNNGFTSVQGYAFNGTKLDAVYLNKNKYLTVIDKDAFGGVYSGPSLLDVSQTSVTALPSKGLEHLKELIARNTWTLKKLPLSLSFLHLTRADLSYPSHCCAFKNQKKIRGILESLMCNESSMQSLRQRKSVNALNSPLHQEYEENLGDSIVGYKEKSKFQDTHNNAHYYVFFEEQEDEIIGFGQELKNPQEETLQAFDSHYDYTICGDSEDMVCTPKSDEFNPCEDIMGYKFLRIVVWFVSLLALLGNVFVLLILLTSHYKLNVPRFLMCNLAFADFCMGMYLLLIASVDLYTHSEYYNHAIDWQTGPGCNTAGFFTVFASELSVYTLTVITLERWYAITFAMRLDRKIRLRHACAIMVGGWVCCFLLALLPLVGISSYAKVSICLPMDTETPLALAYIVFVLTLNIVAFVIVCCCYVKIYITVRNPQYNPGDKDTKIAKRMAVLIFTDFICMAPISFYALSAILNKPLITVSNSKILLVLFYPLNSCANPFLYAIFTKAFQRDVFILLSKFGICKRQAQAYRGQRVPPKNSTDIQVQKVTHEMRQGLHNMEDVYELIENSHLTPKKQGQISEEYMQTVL
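Read-out is FRET at 665 nm (cryptate excitation 337 nm) from a cryptate-tagged anti-cAMP antibody, competed by cell cAMP against cAMP-d2. Compounds are tested on freshly harvested TSHR cells challenged with 4nM TSH (EC80) for 2 hours at 37 deg C.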
Starred values were filed as active, the others as inactive; ? = inconclusive; . = not tested or not shown; [ ] = remark or other dose. Unless noted, calls come from the whole dose curve; as a rule, active = well fitted curve in the direction sought with a large enough effect; inconclusive = small, poorly fitted or top-dose-only effect, or another doubt; inactive = no such curve, though single readings can be large; an effect the other way counts as inactive or inconclusive.

SMILES	TCR act	PKM2 act	uPA surface inh	TSHR antag
Cc1ccc(S(=O)(=O)Nc2ccc(O)c3ncccc23)cc1	1%	20%	7.9µM*	12
Cc1occc1-c1nnc(SCCCC(=O)c2ccc(F)cc2)n1C	-3%	25µM*	7%	-1
O=C(N/N=C/c1ccccc1O)c1ccncc1	-4%	.	7.1µM*	3
Cc1nc(COC(=O)c2ccc(S(=O)(=O)N3CCCC3)cc2)cs1	2%	28µM*	0%	4
CC(Sc1nnc(-c2cccnc2)n1-c1ccccc1F)C(=O)N1CCCc2ccccc21 (stereo not drawn)	-5%[46.1 µM]	4%	.	7
COc1ccc(-c2cc3ncnc(Cl)c3s2)cc1	-1%	-22%	-12%	-40
COc1cc(C(=O)OCC(=O)NCc2ccc(F)cc2)ccc1OCC(C)C	-2%	0%	5%	6
COc1ccc(-c2ccnc(SCC(=O)N3CCN(c4ccccc4)CC3)n2)cc1	-8%	2%	2%	1
O=C(Nc1ccccc1C(=O)N1CCN(c2cccc(Cl)c2)CC1)C1=CSCCO1	-2%	.	-4%	-132*
CCS(=O)(=O)c1ncc(Cl)c(C(=O)Nc2ccc(S(=O)(=O)N3CCC(C)CC3)cc2)n1	-2%	25%	-5%	-78*
C=CCCC(=O)Nc1nc(C)c(-c2csc(Nc3ccccc3OC)n2)s1	-10%	11%	3.5µM*	-26
C(=C\c1ccc2ccccc2n1)/c1ccccc1	-2%	-46%	5.6µM*	-35
Cc1[nH]c2ccccc2c1C(=O)CCl	-12%	0%	8.9µM*	5
CC1(C)CC2CC(C)(CN2S(=O)(=O)c2ccc(F)cc2F)C1 (stereo not drawn)	-4%	.	7%	-17
CC(C)(C)c1ccc(C(=O)Nc2cccc(S(=O)(=O)NC3=NCCC3)c2)cc1	-8%	.	4µM*	-8
COc1cccc(OCc2cc(C(=O)N(C)CCOc3ccc(C)cc3)no2)c1	1%	.	6%	-14
CCOC(=O)C1(CCOc2ccccc2)CCN(Cc2cc(OC)ccc2OC)CC1	-2%	0%	-30%	-2
Cn1c(CSc2nc3ccc(Br)cc3[nH]2)nc2ccccc21	14%	-4%	-11%	-5
O=C(NCc1ccccc1Cl)C1CCN(S(=O)(=O)c2cccs2)CC1	0%	10µM*	0%	9
COc1ccc(/C=N/Nc2nncn2N)cc1Br	3%	-4%	-13%	13
CCC1C(=NO)C(CC)C(c2ccccc2)NC1c1ccccc1 (stereo not drawn)	-2%	3%	4%	-33
Cc1cnc(NC(=O)CC2OC(=O)c3ccccc32)s1 (stereo not drawn)	3%	.	1%	-4
COc1ccc(CCNC(=O)c2nnn(CC(=O)Nc3ccc(C)cc3C)c2N)cc1OC	-4%	.	-1%	-82*
Cc1ccc(C(=O)C2=C(O)C(=O)N(c3ncccn3)C2c2ccccc2F)o1 (stereo not drawn)	2%	.	-1%	-111*
O=C(CC1CCCCC1)Nc1nc2ccccc2s1	-3%	16%	-2%	-3
SMILES	TCR act	PKM2 act	uPA surface inh	TSHR antag
O[C@@H]1[C@@H](O)C=C2CCN3Cc4cc5c(cc4[C@H]1C23)OCO5 (stereo partly drawn)	2%	.	1µM*	16
CCC1=Nc2cc(C(=O)NCc3ccco3)ccc2Sc2ccc(Cl)cc21	1%[46.1 µM]	18%	-8%	-12
Nc1ccc(S(=O)(=O)c2cccc(N)c2)cc1	.	26%	-1%	-9
Cc1csc(NC(=O)C2CCN(S(=O)(=O)c3ccccc3F)CC2)n1	0%	8%	7%	5
O=C(/C=C/c1cccc(Cl)c1)c1ccc([N+](=O)[O-])o1	-5%	.	?	-81*
O=C(NCc1ccccc1)c1sc(=S)n2c1[nH]c(=O)c1ccccc12	-2%	-17%	2%	-79*
C=CC(C)(C)c1c(O)c(CC=C(C)C)c(O)c2c(=O)c3ccc(O)c(O)c3oc12	1%	.	11µM*	.
CC(C)C[C@H](NC(=O)OC(C)(C)C)C(=O)N[C@@H](CO)[C@H](O)[C@@H]1C[C@@H]1C(=O)N1CCCC1	-6%	3%	9%	16
CC(C)(c1ccccc1)c1ccc(OCC2CO2)cc1 (stereo not drawn)	-1%	.	3%	7
O=C(NC1CCCCC1)c1cc(-c2ccccc2O)on1	-5%	1%	1%	-80*
CN(C)S(=O)(=O)c1ccc(C(=O)Nc2nnc(SCC(=O)NCC3CCCO3)s2)cc1 (stereo not drawn)	-1%	4%	7.9µM*	10
O=C(O)c1ccc(NC(=O)c2ccccc2NC(=O)c2ccccc2Cl)cc1	.	1%	2%	-7
Cc1occc1-c1nnc(SCC(=O)N2CCOCC2)n1Cc1ccco1	4%	25µM*	4%	11
CCc1cc(C)cc(OCCOc2ccccc2/C=N/NC(C)=O)c1	1%	1%[11.5 µM]	?	-7
CCOc1ccc(NC(=O)CCNS(=O)(=O)c2ccc3c(c2)CC(C)N3C(C)=O)cc1 (stereo not drawn)	1%	.	1%	-5
Oc1ccccc1N=Cc1c(O)ccc2oc3c(c12)CCCC3	-5%	7%	4.5µM*	8
CCCCNC(=O)c1sc(=S)n2c1[nH]c(=O)c1ccc(C(=O)NCCc3ccc(OC)c(OC)c3)cc12	-6%	.	5%	-37
CC1(C)CC(O)CC(C)(C)N1CC(O)COCc1ccccc1 (stereo not drawn)	-4%	.	0%	-134*
O=[N+]([O-])c1cccc(CSc2nc3ccccc3[nH]2)c1	6%	2%	0%	2
Cc1cc(C(=O)CN2C(=O)NC3(CCCc4sccc43)C2=O)c(C)n1-c1ccccc1 (stereo not drawn)	3%[46.1 µM]	-7%	-5%	-2
CCCC(=O)Nc1nnc(CCc2ccccc2)s1	.	3%	1%	-89*
O=C(NC1CCCCC1)c1cc(-c2ccc(O)cc2)on1	4%	-1%	-2%	-3
COC(=O)c1ccc(OC(=O)CS(=O)c2ccccc2[N+](=O)[O-])cc1 (stereo not drawn)	-4%	73%	2%	6
Cc1ccc(-c2ccc(/C=N/N=C3/NC(=O)C(CC(=O)O)S3)o2)c([N+](=O)[O-])c1 (stereo not drawn)	1%	-14%	2%	-72*
O=C1CC(c2ccc3c(c2)OCCO3)Oc2ccc([N+](=O)[O-])cc21 (stereo not drawn)	4%	.	10µM*	-16
SMILES	TCR act	PKM2 act	uPA surface inh	TSHR antag
CCC(=O)NC(c1cc(Cl)c2cccnc2c1O)C1CC1 (stereo not drawn)	3%	.	13µM*	-19
CCc1ccccc1NS(=O)(=O)c1cc2c(cc1C)n(C)c(=O)c(=O)n2C	7%	4µM*	-9%	2
CC(C)N1CC(C(=O)Nc2ccc(Cl)c(Cl)c2)CC1=O (stereo not drawn)	4%	1%	-8%	40
COc1ccc(CCN2C(=O)C=CC2=O)cc1OC	-5%	.	-11%	.
COc1ccccc1NC(=S)N(Cc1ccco1)Cc1cc2cc(C)c(C)cc2[nH]c1=O	-8%[46.1 µM]	24%	4µM*	-10
CC(=O)Nc1ccc(S(=O)(=O)N2c3ccc(F)cc3CCC2C)cc1 (stereo not drawn)	3%	.	4.5µM*	.
